Reference: PubChem BioAssay (Tox21)
Unmarked numbers belong to inactive results. Results filed as inconclusive are left out. Where a call stands in place of a potency, no number is given. Active and inactive are the calls of the source. Unless noted, calls come from the whole dose curve; as a rule, active = well fitted curve in the direction sought with a large enough effect in the repeat runs; inconclusive = weak or mixed curves; inactive = no such curve, though single readings can be large; an effect the other way counts as inactive or inconclusive.

What was measured:
[1] = target: Progesterone receptor (Homo sapiens) (UniProt P06401); test: qHTS assay to identify small molecule agonists of the progesterone receptor (PR) signaling pathway (AID 1346784; calls by dose curve; note: nearly all actives have a fitted effect of over 30% in size)
Outline: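 PR-UAS-bla HEK 293T cells (beta-lactamase reporter under UAS) in 2% charcoal-stripped FBS, dosed with 23 nL compound after 6 hr, incubated 16hr at 37C. LiveBLAzer B/G FRET substrate added, fluorescence read after 2 hours.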

[2] = target: Progesterone receptor (Homo sapiens) (UniProt P06401); test: qHTS assay to identify small molecule antagonists of the progesterone receptor (PR) signaling pathway (AID 1346795; active = well fitted inhibition curve with a large enough effect in the signal ratio in the repeat runs, not every such curve was filed as active; the % refers to the signal ratio; note: potency is the fitted concentration of half-maximal effect)
Outline: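 PR-UAS-bla HEK293T cells with beta-lactamase reporter under UAS control, in 2% charcoal-stripped FBS, treated with compounds plus 1 nM promegestone (R5020, final) for 16 hr at 37C. Read-out: FRET beta-lactamase substrate fluorescence after 2 hr at room temperature.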

[3] = qHTS assay to identify small molecule antagonists of the progesterone receptor (PR) signaling pathway - cell viability counter screen (AID 1346798); note: series mostly up to about 92 µM; nearly all actives have a fitted effect of over 50% in size
Outline: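 PR-UAS-bla HEK293T cells, 3,000/well in 2% charcoal-stripped FBS medium, dosed with compounds plus R5020 agonist and incubated 16 h at 37C. Viability then measured in the same wells by CellTiter-Glo luminescence after 30 min at RT.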

[4] = qHTS assay to identify small molecule agonists of the progesterone receptor (PR) signaling pathway - cell viability counter screen (AID 1346799; calls by dose curve; note: nearly all actives have a fitted effect of over 45% in size)
Outline: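 Counter screen in the PR-UAS-bla HEK293T wells (2% charcoal-stripped FBS, 16 h compound exposure at 37 C) after the bla read. CellTiter-Glo added, 30 min at room temperature, luminescence read as cell viability.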

[5] = qHTS assay to identify small molecule antagonists of the TGF-beta/Smad signaling pathway - cell viability counter screen (AID 1346824); note: nearly all actives have a fitted effect of over 50% in size
Outline: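 Cytotoxicity counter-screen run in the same wells as the beta-lactamase Smad reporter read: CellTiter-Glo luminescence after 30 min at room temperature. HEK 293T SBE-bla cells had 5 hr compound exposure at 37 C with TGF-beta1 (0.25 ng/mL stock).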

[6] = qHTS assay to identify small molecule agonists of the TGF-beta/Smad signaling pathway - cell viability counter screen (AID 1346829); note: top concentration of the series differs between compounds; nearly all actives have a fitted effect of over 45% in size
Outline: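 Same-well cytotoxicity: CellTiter-Glo added after the 2 hr room-temperature beta-lactamase substrate step, luminescence measured 30 min later; cells had 5 hr of compound at 37 C.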

[7] = qHTS assay to identify small molecule agonists of the TGF-beta/Smad signaling pathway (AID 1346859; active = well fitted activation curve with a large enough effect in the signal ratio in the repeat runs, not every such curve was filed as active; the % refers to the signal ratio; note: series mostly up to about 77 µM)
Outline: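 SBE-bla HEK293T cells plated overnight, then compound exposure for 5 h at 37 C. Beta-lactamase reporter read with LiveBLAzer B/G FRET substrate after 2 h at room temperature, fluorescence at 405 nm excitation, 460/530 nm emission.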

[8] = target: Thyrotropin-releasing hormone receptor (Homo sapiens) (UniProt P34981); test: qHTS assay to identify small molecule antagonists of the thyrotropin-releasing hormone receptor (TRHR) signaling pathway (AID 1346877; active = well fitted inhibition curve with a large enough effect in the repeat runs, not every such curve was filed as active; note: series mostly up to about 51 µM)
Outline: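 TRHR-expressing HEK293 cells were seeded, cultured 18 h at 37 °C, then loaded with calcium dye for 2 h. Compounds were pre-incubated 5 min at room temperature before 1 nM TRH (final) was added, and kinetic fluorescence was recorded for 3 min.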

[9] = target: Thyrotropin-releasing hormone receptor (Homo sapiens) (UniProt P34981); test: qHTS assay to identify small molecule agonists of the thyrotropin-releasing hormone receptor (TRHR) signaling pathway (AID 1346891; calls by dose curve; note: series mostly up to about 58 µM)
Outline: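 HEK293 cells expressing TRHR plated 18 h at 37 C/5% CO2, calcium dye-loaded 2 h at 37 C, then compound added (agonist mode); kinetic calcium fluorescence read 3 min at 1 s intervals; 15 concentrations in triplicate.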

[10] = Human pregnane X receptor (PXR) small molecule agonists, qHTS cell viability counter screen (AID 1346977); note: nearly all actives have a fitted effect of over 50% in size; note: potency is the fitted concentration of half-maximal effect
Outline: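 PXR-Luc HepG2 cells (2,000/well, 5% charcoal-stripped FBS) preincubated 5 hr, then exposed to compounds 24 hr at 37 C. Viability read in the same wells by CellTiter-Fluor fluorescence, reagent added at 23 hr, 1 hr incubation.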

[11] = Caspase-3/7 induction in HepG2 cells by small molecules, qHTS assay (AID 1346978); note: nearly all actives have a fitted effect of over 15% in size
Outline: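 Caspase-3/7 induction was measured by Caspase-Glo 3/7 luminescence (30 min, room temperature) after a 17 hr compound exposure of wild-type HepG2 cells seeded at 2,000 per well and pre-incubated 5 hr.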

[12] = Caspase-3/7 induction in CHO-K1 cells by small molecules, qHTS cell viability counter screen (AID 1346979); note: nearly all actives have a fitted effect of over 35% in size; note: potency is the fitted concentration of half-maximal effect
Outline: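 Wild-type CHO-K1 cells (1,500/well) treated with compound after 5 h plating; after 16 h at 37C, viability read as CellTiter-Fluor fluorescence following 1 h reagent incubation, in the same wells as the caspase read.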

[13] = Caspase-3/7 induction in CHO-K1 cells by small molecules, qHTS assay (AID 1346980); note: nearly all actives have a fitted effect of over 15% in size
Outline: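 Luminescent Caspase-Glo 3/7 read (30min, room temperature) quantified apoptosis induction. Cells were wild-type CHO-K1, treated with compound for 17hr at 37 C and 5% CO2.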

[14] = Caspase-3/7 induction in HepG2 cells by small molecules, qHTS cell viability counter screen (AID 1346981); note: series mostly up to about 92 µM; nearly all actives have a fitted effect of over 30% in size
Outline: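 Wild-type HepG2 cells (2,000/well) were allowed to settle for 5 hr at 37 C, 5% CO2, then dosed with compounds in DMSO by pin transfer. After 16 hr at 37 C, CellTiter-Fluor was added and fluorescence read 1 hr later.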

[15] = target: Nuclear receptor subfamily 1 group I member 2 (Homo sapiens) (UniProt O75469); test: Human pregnane X receptor (PXR) small molecule agonists, qHTS assay (AID 1346982); note: nearly all actives have a fitted effect of over 35% in size; note: potency is the fitted concentration of half-maximal effect
Outline: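 PXR-Luc HepG2 cells (CYP3A4 promoter-driven luciferase) were seeded in medium with 5% charcoal-stripped FBS, left 5 hr at 37 C, then exposed to compounds in DMSO for 24 hr. Luminescence was read after ONE-Glo addition.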

[16] = target: Cytochrome P450 2D6 (Homo sapiens) (UniProt P10635); test: Cytochrome P450 Family 2 Subfamily D Member 6 (CYP2D6) small molecule antagonists: luciferase reporter qHTS assay (AID 1671196); note: nearly all actives have a fitted effect of over 50% in size; note: potency is the fitted concentration of half-maximal effect; for activity change, negative = inhibition: series mostly up to about 120 µM
Outline: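 CYP2D6 enzyme–substrate mix was held with compound for 10 min at room temperature, then NADPH regeneration solution was added and the reaction ran 1 h at room temperature. Luciferin product was detected by luminescence after 20 min with detection reagent.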

[17] = qHTS assay to identify small molecule agonists of the estrogen receptor alpha (ER-alpha) signaling pathway in the presence of an antagonist - cell viability counter screen (AID 1259386);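 note: series mostly up to about 92 µM; cells exposed to compounds for 22 h at 37 °C before the viability read; nearly all actives have a fitted effect of over 30% in size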
Outline: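 VM7Luc4E2 cells (endogenous full-length ER-alpha, 4×ERE-luciferase) were held 5 days in phenol red-free medium with 10% charcoal-stripped FBS, plated, then given 10.0nM ICI-182,780 and compounds at 15 concentrations for 22hr at 37C; viability read by CellTiter-Fluor fluorescence.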

[18] = target: Nuclear receptor subfamily 1 group I member 2 (Rattus norvegicus) (UniProt Q9R1A7); test: Rat pregnane X receptor (rPXR) activation by small molecules, qHTS assay (AID 1346983); settings: rPXR luciferase reporter cells, One-Glo luminescence, 24 h; max activation: stronger effect = higher value; note: nearly all actives have a fitted effect of over 20% in size
Outline: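 Luminescent readout (One-Glo luciferase, 30 min room temperature) followed 24 hr compound treatment at 37 C of rPXR cells plated 2,000 per well and preincubated 5hr; qHTS format with compounds delivered in DMSO.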

[19] = target: Nuclear receptor subfamily 1 group I member 2 (Homo sapiens) (UniProt O75469); test: Human pregnane X receptor (PXR) activation by small molecules, qHTS assay (AID 1346985); note: nearly all actives have a fitted effect of over 40% in size
Outline: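 DPX-2 cells (HepG2 co-transfected with a PXR response element and a CYP3A4-promoter luciferase construct) were seeded at 2,000 per well, rested 5 hr at 37C, then exposed to DMSO-dissolved compounds for 24 hr. Activation was read as luciferase luminescence.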

[20] = target: Nuclear receptor subfamily 1 group I member 2 (Homo sapiens) (UniProt O75469); test: CYP3A4 induction through human pregnane X receptor (PXR) by small molecules, qHTS assay (AID 1346984); note: potency is the fitted concentration of half-maximal effect; nearly all actives have a fitted effect of over 40% in size
Outline: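 DPX-2 cells (HepG2 co-transfected with PXR and CYP3A4 promoter-luciferase) treated with compounds 24 h at 37C; luciferin-IPA CYP3A4 substrate 3uM final added for 3 h, then One-Glo; luminescence read. qHTS format.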

Chain of Nuclear receptor subfamily 1 group I member 2 (Homo sapiens) (O75469 whole entry, looked up): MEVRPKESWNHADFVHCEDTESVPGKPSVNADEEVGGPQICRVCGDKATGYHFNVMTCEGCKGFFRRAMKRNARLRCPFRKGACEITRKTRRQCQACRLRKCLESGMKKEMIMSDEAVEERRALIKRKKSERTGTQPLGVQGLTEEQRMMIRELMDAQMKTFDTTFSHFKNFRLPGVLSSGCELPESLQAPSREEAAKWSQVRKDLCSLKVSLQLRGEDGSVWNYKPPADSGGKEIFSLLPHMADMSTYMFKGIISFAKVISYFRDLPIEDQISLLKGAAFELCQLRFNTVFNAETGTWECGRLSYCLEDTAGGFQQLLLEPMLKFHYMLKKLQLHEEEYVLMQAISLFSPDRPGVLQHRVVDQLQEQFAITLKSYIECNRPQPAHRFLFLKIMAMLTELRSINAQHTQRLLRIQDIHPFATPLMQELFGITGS
Chain of Cytochrome P450 2D6 (Homo sapiens) (P10635 whole entry, looked up): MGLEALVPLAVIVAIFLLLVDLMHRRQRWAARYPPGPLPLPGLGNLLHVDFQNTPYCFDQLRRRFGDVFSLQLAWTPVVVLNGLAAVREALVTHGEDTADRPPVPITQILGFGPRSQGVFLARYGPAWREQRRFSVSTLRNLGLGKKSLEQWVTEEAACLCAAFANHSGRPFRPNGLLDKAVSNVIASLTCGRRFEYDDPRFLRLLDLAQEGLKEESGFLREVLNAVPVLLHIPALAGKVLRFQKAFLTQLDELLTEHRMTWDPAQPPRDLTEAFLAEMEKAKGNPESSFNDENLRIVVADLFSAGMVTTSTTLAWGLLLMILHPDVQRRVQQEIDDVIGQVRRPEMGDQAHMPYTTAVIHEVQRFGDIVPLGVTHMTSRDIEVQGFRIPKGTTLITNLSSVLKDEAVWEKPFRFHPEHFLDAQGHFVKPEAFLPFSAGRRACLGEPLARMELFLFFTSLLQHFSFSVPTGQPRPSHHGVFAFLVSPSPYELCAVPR
Chain of Thyrotropin-releasing hormone receptor (Homo sapiens) (P34981 whole entry, looked up): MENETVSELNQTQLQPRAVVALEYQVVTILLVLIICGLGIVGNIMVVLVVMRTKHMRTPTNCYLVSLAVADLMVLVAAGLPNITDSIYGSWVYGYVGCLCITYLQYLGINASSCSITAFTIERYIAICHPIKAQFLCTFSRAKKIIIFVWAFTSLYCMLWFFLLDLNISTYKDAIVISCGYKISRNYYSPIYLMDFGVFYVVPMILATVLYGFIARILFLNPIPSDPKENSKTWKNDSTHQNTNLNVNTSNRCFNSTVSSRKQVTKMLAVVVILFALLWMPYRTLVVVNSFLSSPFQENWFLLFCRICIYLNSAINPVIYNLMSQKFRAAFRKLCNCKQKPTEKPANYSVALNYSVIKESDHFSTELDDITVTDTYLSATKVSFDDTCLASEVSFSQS
Chain of Nuclear receptor subfamily 1 group I member 2 (Rattus norvegicus) (Q9R1A7 whole entry, looked up): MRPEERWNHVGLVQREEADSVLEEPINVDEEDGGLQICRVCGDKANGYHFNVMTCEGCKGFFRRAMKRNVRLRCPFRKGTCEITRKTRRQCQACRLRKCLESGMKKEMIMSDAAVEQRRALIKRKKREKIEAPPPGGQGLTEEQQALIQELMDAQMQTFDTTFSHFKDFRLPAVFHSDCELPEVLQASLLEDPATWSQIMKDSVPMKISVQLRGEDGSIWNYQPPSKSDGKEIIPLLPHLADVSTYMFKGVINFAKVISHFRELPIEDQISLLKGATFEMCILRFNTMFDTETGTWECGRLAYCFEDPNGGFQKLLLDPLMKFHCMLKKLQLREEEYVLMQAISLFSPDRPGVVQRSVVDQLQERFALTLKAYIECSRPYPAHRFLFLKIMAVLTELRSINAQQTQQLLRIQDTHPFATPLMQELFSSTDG
Chain of Progesterone receptor (Homo sapiens) (P06401 whole entry, looked up): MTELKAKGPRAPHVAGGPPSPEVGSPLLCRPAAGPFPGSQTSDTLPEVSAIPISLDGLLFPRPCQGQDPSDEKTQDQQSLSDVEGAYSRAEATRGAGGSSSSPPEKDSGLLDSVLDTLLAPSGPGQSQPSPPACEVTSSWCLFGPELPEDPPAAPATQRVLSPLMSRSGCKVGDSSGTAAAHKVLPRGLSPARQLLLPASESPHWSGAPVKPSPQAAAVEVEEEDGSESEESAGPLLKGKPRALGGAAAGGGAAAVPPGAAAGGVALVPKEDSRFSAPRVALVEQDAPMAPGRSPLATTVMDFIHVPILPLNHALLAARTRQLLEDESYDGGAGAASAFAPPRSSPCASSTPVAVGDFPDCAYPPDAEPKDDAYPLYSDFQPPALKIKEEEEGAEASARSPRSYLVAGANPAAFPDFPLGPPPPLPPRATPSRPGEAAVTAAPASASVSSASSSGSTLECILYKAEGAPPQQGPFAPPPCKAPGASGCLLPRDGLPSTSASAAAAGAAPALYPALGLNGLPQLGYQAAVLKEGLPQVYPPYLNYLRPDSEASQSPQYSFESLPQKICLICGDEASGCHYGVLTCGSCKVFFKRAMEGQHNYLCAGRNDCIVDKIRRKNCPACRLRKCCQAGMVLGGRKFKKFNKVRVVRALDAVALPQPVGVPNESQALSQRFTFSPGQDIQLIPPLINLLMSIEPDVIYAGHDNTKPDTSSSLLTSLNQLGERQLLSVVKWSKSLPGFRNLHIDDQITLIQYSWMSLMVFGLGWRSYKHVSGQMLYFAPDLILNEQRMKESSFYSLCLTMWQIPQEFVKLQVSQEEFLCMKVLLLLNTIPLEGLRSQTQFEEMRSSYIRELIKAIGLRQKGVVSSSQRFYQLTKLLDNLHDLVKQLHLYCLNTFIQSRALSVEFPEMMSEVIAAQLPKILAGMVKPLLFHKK

With O=C1c2cccc(O)c2C(=O)c2c(O)cc(CO)cc21 the outcome [1] was “inactive”, the Potency [2] was “inactive” and the Potency [3] was “inactive”. For the same molecule, the Potency [4] was “inactive”, the Potency [5] was “inactive” and the Potency [6] was “inactive”. The outcome [7] was “inactive”, the outcome [8] was “inactive” and the Potency [9] was “inactive”. The Potency [10] was 38.6 µM (active), the outcome [11] was “inactive” and the Potency [12] was “inactive”. The Potency [13] was “inactive”, the Potency [14] was “inactive” and the Potency [15] was 8.63 µM (active). For the same molecule, the Potency [16] was “inactive”.
With O=C(C(=O)c1ccc(Br)cc1)c1ccc(Br)cc1 the activity change, negative = cytotoxicity [17] was 0.0353% [at 19 µM], the activity change, negative = cytotoxicity [4] was 14.5% [at 19 µM] and the viability change, negative = cytotoxic [5] was 7.81% [at 15.8 µM]. For the same molecule, the activity change, negative = cytotoxicity [6] was 0.5% [at 15.8 µM], the activity, negative = inhibition [8] was -2.27% [at 10.5 µM] and the activation [9] was 0.083% [at 11.8 µM]. For the same molecule, the activity change, negative = cytotoxicity [10] was -1.5% [at 19 µM], the caspase activation [11] was -0.0549% [at 19 µM] and the activity change, negative = cytotoxicity [12] was 1.57% [at 19 µM]. For the same molecule, the caspase-3/7 activation [13] was 0.394% [at 19 µM], the activity change, negative = cytotoxicity [14] was 2.21% [at 19 µM] and the activation [15] was 1.54% [at 19 µM]. It also gave an activity change, negative = inhibition [16] of 1.74% [at 23.6 µM].
With O=C(O)C(c1ccc(Cl)cc1)c1ccc(Cl)cc1 the outcome [1] was “inactive”, the Potency [2] was “inactive” and the Potency [5] was “inactive”. The Potency [6] was “inactive”, the outcome [7] was “inactive” and the outcome [8] was “inactive”. For the same molecule, the Potency [9] was “inactive”, the Potency [10] was “inactive” and the Potency [12] was “inactive”. For the same molecule, the Potency [13] was “inactive”, the Potency [14] was “inactive” and the Potency [15] was “inactive”. For the same molecule, the Potency [16] was “inactive”.
For Cc1ccccc1N=Nc1ccc(N=Nc2c(O)ccc3ccccc23)c(C)c1, the Potency [17] was “inactive”, the Potency [4] was “inactive” and the Potency [5] was “inactive”. The Potency [6] was “inactive”, the outcome [7] was “inactive” and the Potency [9] was “inactive”. The outcome [11] was “inactive”, the Potency [12] was 13.3 µM (active) and the Potency [13] was “inactive”. For the same molecule, the Potency [15] was “inactive”, the max activation [18] was 6.7% and the Potency [19] was “inactive”. The Potency [16] was “inactive”.
With CCCCCC(CO)CCC (stereo not drawn) the Potency [17] was “inactive”, the Potency [3] was “inactive” and the Potency [5] was “inactive”. For the same molecule, the outcome [7] was “inactive”, the Potency [9] was “inactive” and the Potency [10] was “inactive”. The outcome [11] was “inactive”, the Potency [12] was “inactive” and the Potency [13] was “inactive”. The Potency [14] was “inactive”, the Potency [15] was “inactive” and the Potency [16] was “inactive”.
In the case of O=C(O)[C@@H]1[C@H]2C[C@H]3c4[nH]c5ccccc5c4CCN3C[C@@H]2CC[C@@H]1O, the outcome [1] is reported as “inactive”, the Potency [2] is reported as “inactive” and the Potency [5] is reported as “inactive”. The Potency [6] was “inactive”, the outcome [7] was “inactive” and the outcome [8] was “inactive”. The Potency [9] was “inactive”, the outcome [11] was “inactive” and the Potency [12] was “inactive”. For the same molecule, the Potency [13] was “inactive”, the Potency [14] was “inactive” and the Potency [15] was “inactive”. The max activation [18] was -0.311%, the Potency [19] was “inactive” and the Potency [16] was 1.55 µM (active).
In the case of CC1=CC(=O)/C(=C(/C)O)C(=O)O1, the outcome [1] is reported as “inactive”, the Potency [2] is reported as “inactive” and the Potency [3] is reported as “inactive”. For the same molecule, the Potency [4] was “inactive”, the Potency [5] was “inactive” and the Potency [6] was “inactive”. The outcome [7] was “inactive”, the outcome [8] was “inactive” and the Potency [9] was “inactive”. For the same molecule, the Potency [10] was “inactive”, the outcome [11] was “inactive” and the Potency [12] was “inactive”. The Potency [13] was “inactive”, the Potency [14] was “inactive” and the Potency [15] was “inactive”. The Potency [16] was “inactive”.
For O=C(Nc1ccccc1)OCC(CN1CCCCC1)OC(=O)Nc1ccccc1 (stereo not drawn), the outcome [1] was “inactive”, the Potency [2] was 23.7 µM (active) and the Potency [3] was “inactive”. For the same molecule, the Potency [5] was “inactive”, the Potency [6] was “inactive” and the outcome [7] was “inactive”. The outcome [8] was “inactive”, the Potency [9] was “inactive” and the outcome [11] was “inactive”. For the same molecule, the Potency [13] was “inactive”, the Potency [14] was “inactive” and the Potency [15] was 2.37 µM (active). The max activation [18] was 0.646%, the Potency [20] was 10 µM (active) and the Potency [16] was 0.436 µM (active).
For Cc1ccc(C)o1, the outcome [1] was “inactive”, the Potency [2] was “inactive” and the Potency [3] was “inactive”. For the same molecule, the Potency [5] was “inactive”, the Potency [6] was “inactive” and the outcome [7] was “inactive”. For the same molecule, the outcome [8] was “inactive”, the Potency [9] was “inactive” and the Potency [10] was “inactive”. For the same molecule, the outcome [11] was “inactive”, the Potency [12] was “inactive” and the Potency [13] was “inactive”. The Potency [14] was “inactive”, the Potency [15] was “inactive” and the Potency [16] was “inactive”.
